# Source: PubChem BioAssay (Tox21)
# “And” between values parts separate entries of the source, which are not always exact repeats. Equal entries are not always repeated. Inconclusive results are not listed. A call without a number means that no potency is given here. The source holds several records for some structures; these can differ, active in one and inactive in another. The source made the active and inactive calls. Calls follow the shape of the dose curve; as a rule, active = well fitted inhibition curve with a large enough effect in the repeat runs; inconclusive = weak or mixed curves; inactive = no such curve, though single readings can be large or run the other way.
# Biological target: Androgen receptor (Homo sapiens) (UniProt P10275)
# Sequence (P10275 whole entry, looked up): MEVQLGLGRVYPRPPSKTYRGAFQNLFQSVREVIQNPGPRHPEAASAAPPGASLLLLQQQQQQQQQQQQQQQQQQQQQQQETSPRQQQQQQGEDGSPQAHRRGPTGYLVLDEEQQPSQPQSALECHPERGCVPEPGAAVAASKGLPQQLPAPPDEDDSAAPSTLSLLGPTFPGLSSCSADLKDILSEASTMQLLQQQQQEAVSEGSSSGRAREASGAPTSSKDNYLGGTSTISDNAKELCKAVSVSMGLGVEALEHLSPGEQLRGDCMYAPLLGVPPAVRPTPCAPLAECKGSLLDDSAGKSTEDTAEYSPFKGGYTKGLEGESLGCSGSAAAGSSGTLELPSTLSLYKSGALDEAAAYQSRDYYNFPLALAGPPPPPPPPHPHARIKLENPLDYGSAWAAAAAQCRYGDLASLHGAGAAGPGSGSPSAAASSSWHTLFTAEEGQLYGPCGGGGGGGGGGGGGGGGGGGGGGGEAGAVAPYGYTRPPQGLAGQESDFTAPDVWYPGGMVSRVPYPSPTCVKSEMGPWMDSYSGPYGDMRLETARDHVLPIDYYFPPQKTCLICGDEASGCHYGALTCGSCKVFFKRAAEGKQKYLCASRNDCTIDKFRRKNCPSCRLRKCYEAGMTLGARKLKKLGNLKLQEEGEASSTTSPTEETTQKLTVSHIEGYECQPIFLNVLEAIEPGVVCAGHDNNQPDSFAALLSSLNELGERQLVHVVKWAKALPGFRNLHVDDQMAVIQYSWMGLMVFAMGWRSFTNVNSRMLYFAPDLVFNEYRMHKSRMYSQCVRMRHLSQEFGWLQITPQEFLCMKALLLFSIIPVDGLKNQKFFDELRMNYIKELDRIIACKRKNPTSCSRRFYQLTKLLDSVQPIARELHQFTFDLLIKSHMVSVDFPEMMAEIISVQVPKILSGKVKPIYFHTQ
# Experiment: qHTS assay to identify small molecule antagonists of the androgen receptor (AR) signaling pathway using the MDA cell line in the presence of 0.5 nM R1881 (AID 1259243)
# Details: MDA-kb2 MMTV-luciferase, R1881 0.5 nM, 16 h; series mostly up to 92.4 µM; activity, negative = inhibition: at the top concentration
# Method in brief: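 Stably transfected MDA-kb2 cells express luciferase from an MMTV promoter bearing both AR and GR response elements. Compounds plus 0.5 nM R1881 (final) were incubated 16 hr at 37C without CO2, then luminescence measured.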
# Also: nearly all actives have a fitted effect of over 50% in size.
row,Compound,outcome
1,OCC1CCCO1 (stereo unspecified),inactive
2,CCCCC(CC)C(=O)OCCOCCOCCOC(=O)C(CC)CCCC (stereo unspecified),inactive
3,Nc1cc(-c2ccncc2)c[nH]c1=O,inactive
4,CCCCC(CC)COC(=O)/C=C\C(=O)OCC(CC)CCCC (stereo unspecified),inactive

# Biological target: Estrogen receptor (Homo sapiens) (UniProt P03372)
# Sequence (P03372 whole entry, looked up): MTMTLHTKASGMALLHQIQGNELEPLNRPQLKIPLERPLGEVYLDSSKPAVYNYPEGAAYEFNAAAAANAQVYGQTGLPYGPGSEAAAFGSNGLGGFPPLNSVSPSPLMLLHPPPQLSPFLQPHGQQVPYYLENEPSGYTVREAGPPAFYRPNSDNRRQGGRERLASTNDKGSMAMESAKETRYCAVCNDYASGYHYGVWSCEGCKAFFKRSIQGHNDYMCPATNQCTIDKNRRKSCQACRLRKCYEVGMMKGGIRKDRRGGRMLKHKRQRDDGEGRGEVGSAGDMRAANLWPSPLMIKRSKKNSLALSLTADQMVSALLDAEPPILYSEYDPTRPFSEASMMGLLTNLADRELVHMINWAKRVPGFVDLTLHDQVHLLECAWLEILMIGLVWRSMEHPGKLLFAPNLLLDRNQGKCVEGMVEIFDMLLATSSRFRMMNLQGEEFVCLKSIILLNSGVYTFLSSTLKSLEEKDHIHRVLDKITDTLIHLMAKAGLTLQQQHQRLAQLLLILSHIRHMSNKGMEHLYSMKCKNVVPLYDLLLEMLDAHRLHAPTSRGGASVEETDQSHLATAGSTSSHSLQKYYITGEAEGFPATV
# Experiment: qHTS assay to identify small molecule antagonists of the estrogen receptor alpha (ER-alpha) signaling pathway using the BG1 cell line in the presence of 0.1 nM 17-beta-estradiol (AID 1259244); also: potency is read from the fitted curve at half-maximal effect
# Details: VM7Luc4E2 (BG1) ERE-luciferase, antagonist mode, 0.1 nM E2, 22 h; series mostly up to 92.4 µM; activity change, negative = inhibition: at the top concentration
# Method in brief: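 Antagonist mode: compounds in DMSO are pinned onto VM7Luc4E2 reporter cells, 0.1 nM final 17beta-estradiol is added, and after 22 h at 37C luciferase luminescence is measured with ONE-Glo.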
Compound,Potency,"activity change, negative = inhibition"
CC1=C(/C=C/C(C)=C/C=C/C(C)=C/CO)C(C)(C)CCC1,inactive,
NCc1cccc(CN)c1,inactive,
OCC1CCCO1 (stereo unspecified),inactive,
CCCCC(CC)C(=O)OCCOCCOCCOC(=O)C(CC)CCCC (stereo unspecified),inactive,
O=S(=O)(O)CCS,inactive,
ClC1=C(Cl)C(Cl)(Cl)C(Cl)=C1Cl,inactive,
OC[C@@H](O)[C@H](O)[C@H](O)[C@@H](O)CO,inactive,
CCOC(=O)/C=C\C(=O)OCC,inactive,
CC1=CC[C@H]2C[C@@H]1C2(C)C,inactive,
O=C(c1ccc(O)cc1)c1ccc(O)cc1O,,16.4% (inactive)
CCc1ccccc1O,19.2 µM (active) and inactive,
COCC(C)O (stereo unspecified),inactive,
CCCCCCOC(C)=O,inactive,
c1ccc2ccccc2c1,inactive,
CC(C)(C)C1CCC(O)CC1 (stereo unspecified),inactive,
O=S(=O)(O)c1cc(S(=O)(=O)O)c2c(N=Nc3ccccc3)c(O)ccc2c1,inactive,
Cn1c([N+](=O)[O-])cnc1COC(N)=O,inactive,
CCCCCCCCC,inactive,
C=C(C)C(=O)OCCCCCC,inactive,
Oc1c(Cl)cc(Cl)c(Cl)c1Cl,47.5 µM (active) and 61.1 µM (active),
Cc1cc(O)c2c(c1)C(=O)c1cc(O)cc(O)c1C2=O,,-2.03% [at 42.5 µM] (inactive)
Nc1c(S(=O)(=O)O)cc(Br)c2c1C(=O)c1ccccc1C2=O,inactive,
